Measured values as given in PubChem BioAssay AID624202 (National Center for Advancing Translational Sciences (NCATS), 2012).
Among all 380,000 compounds or so, about 4,000 (1.1%) were called active. Roughly 3% stayed inconclusive and do not appear here. What follows is part of a selection rich in actives, with near analogues and random picks from the rest. Values without a mark were called inactive. The call rests on the fitted dose curve; in most records, active means well fitted activation curve with a large enough effect; inconclusive means small, poorly fitted or top-dose-only effect; inactive means no such curve, though single readings can be large or run the other way.

Assay: qHTS Assay to Identify Small Molecule Activators of BRCA1 Expression; further: nearly all actives have a fitted effect of over 80% in size
Settings: MCF7-BRCA1-FFLuc reporter, luminescence, 48 h; series mostly up to 46.1 µM; activation: at the top concentration
How it was run: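 Compounds are tested at multiple concentrations on MCF7 BRCA1-luciferase reporter cells seeded at 2000 per well; after 48 h, a single luminescence end-point is taken and curves fitted to the normalized data.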
Potency means the concentration at half of the fitted maximal effect.

In order of rising “activation” value:
1. O=C(Nc1ccccc1C(F)(F)F)c1nc(S(=O)(=O)Cc2ccccc2F)ncc1Cl  -78.4%
2. Cc1cc(C)cc(-n2c(SCC(=O)NCC3CCCO3)nc3c([nH]c4ccccc43)c2=O)c1 (configuration not stated)  -50.7%
3. COc1cc(OC)c(/C=C/c2ccnc3ccccc23)c(OC)c1  -43.7%
4. O=C(NCCOc1ccccc1Cl)C(=O)Nc1ccccc1  -41.6%
5. COC(=O)c1ccc(/C=C/c2c(-c3ccc(OC)cc3)sc3ccccc23)cc1  -41.1%
6. Cc1cccc(NC(=O)CSCC(=O)Nc2nnc(C3CC3)s2)c1  -38.4%
7. Cc1ccccc1-c1nnn(CC(=O)c2ccc(S(=O)(=O)N3CCCC3)cc2)n1  -30.9%
8. Cc1c2cnn(-c3ccccc3)c(=O)c2c(C)n1C(C)C(=O)Nc1ccc(Br)cc1F (configuration not stated)  -24.2%
9. COc1ccc(/C=C/c2ccnc3ccccc23)cc1OC  -23.9%
10. C[C@H](NC(=O)NCCc1ccccc1)C(=O)O  -23.9%
11. COc1ccccc1CNC(=O)CCCCn1c(=O)c2ccccc2n(CC(=O)Nc2cc(Cl)ccc2C)c1=O  -20.3%
12. O=C(c1[nH]ncc1-c1ccc(Cl)cc1)C1CO1 (configuration not stated)  -20%
13. COc1ccccc1CCNC(=O)c1cccn1-c1nnc(N2CCCCC2)s1  -17%
14. CCN(CC)/[N+]([O-])=N/OCOC(=O)Cc1c(C)n(C(=O)c2ccc(Cl)cc2)c2ccc(OC)cc12  -16%
15. COc1ccccc1-c1sc2ccccc2c1-c1ccc(C(C)=O)cc1  -15.5%
16. O=C(CSc1nc(=O)n(Cc2cccnc2)c2c1CCC2)Nc1ccc(F)cc1F  -12.5%
17. CSc1cccc(NC(=O)CN2C(=O)CCc3cc(S(=O)(=O)N4CCCCC4)ccc32)c1  -12.1%
18. Cn1c(=O)nc2n(-c3ccc(Br)cc3)c3cccc(Cl)c3cc-2c1=O  -11.7%
19. COc1cc(-c2nnn(CC(=O)NCc3ccccc3)n2)cc(OC)c1OC  -8.64%
20. CCc1ccc(CNC(=O)c2cc3cc4ccc(OC)cc4nc3o2)cc1  -7.1%
21. O=C(CSc1nc2ccccc2c(=O)n1-c1ccccc1F)N1CCOCC1  -6.09%
22. Cc1cccc(N2CCN(C(=O)c3oc(=O)c4ccccc4c3-c3ccccc3)CC2)c1C  -3.27%
23. CCNC(=O)c1sccc1-n1cccc1  -2.78%
24. COc1cc(OC)cc(-c2nc3nc(C)c(CCC(=O)Nc4ccc(C)cc4)c(C)n3n2)c1  -2.52%
25. CC(=O)N1CCc2cc(Br)cc(S(=O)(=O)CCC(=O)NCCc3ccc(Cl)cc3)c21  -2.1%
26. COc1ccccc1OCCNC(=O)CCNC(=O)c1ccccc1Cl  -0.0194%
27. CN(CCOc1ccccc1)C(=O)c1cc(COc2c(F)cccc2F)on1  0%
28. CCC(C(=O)Nc1cc(OC)ccc1OC)n1c(=O)c(C(F)(F)F)nc2ccccc21 (configuration not stated)  0%
29. COc1ccc(CNc2nc(-c3ccc(Cl)cc3)nn2C(=O)c2ccccc2)cc1  0.489%
30. Cc1ccc(Cc2nc3ccccc3nc2SCC(=O)Nc2cccc(C(F)(F)F)c2)cc1  0.931%
31. COc1cc2[nH]c(O)c(C=O)c2cc1OC  1.23%
32. COc1ccc2c(c1)c(=O)c(C(=O)c1ccccc1)cn2CC(=O)Nc1ccc2c(c1)OCCO2  1.41%
33. CCN(CC)S(=O)(=O)c1ccc2c(c1)c(=O)c(C(=O)N1CCN(c3cccc(Cl)c3)CC1)cn2C  1.45%
34. Cc1scc(C(=O)NNC(=S)NCC(C)C)c1C  2.45%
35. O=S(=O)(c1ccc(C2CCCCC2)cc1)N1CCN(c2ccc(Cl)c(Cl)c2)CC1  3.15%
36. CC(=O)Nc1ccc(S(=O)(=O)N2CCN(c3ccccc3)CC2)cc1  3.72%
37. C/C(=N/NS(=O)(=O)c1ccccc1)c1ccc(NC(=O)C(F)(F)F)cc1  3.78%
38. Nc1nonc1C(=O)NCCc1ccccc1  4.5%
39. O=C(NCCN1CCCC(O)C1)c1cc(COc2c(F)cccc2F)on1 (configuration not stated)  5.2%
40. CCc1c(O)nc(SCC(=O)N2CCCCC2)n(-c2ccccc2C)c1=O  6.28%
41. CCOCCc1nn2c(=O)cc(COC(=O)CNC(=O)c3ccc(C(C)(C)C)cc3)nc2s1  6.51%
42. CC(C)CNC(=S)NNC(=O)c1nn(C)cc1Cl  7.17%
43. O=C(Nc1cnn(Cc2ccc(Cl)cc2)c1)C1CCCC1  7.68%
44. COc1ccc(C2NC(=O)N(C)C3=C2C(=O)N(c2ccc(C(=O)O)cc2)C3)cc1 (configuration not stated)  8.52%
45. NC(=O)Nc1ccc(/C=C/c2ccnc3ccccc23)cc1  9.16%
46. COc1cccc(CNC(=O)CN2C(=O)CCc3cc(S(=O)(=O)N4CCOCC4)ccc32)c1  11.1%
47. CC(=O)NN=C(C)c1ccc(NC(=O)C2CC2)cc1  13.3%
48. CC1CCN(c2ccc(C(=O)Nc3nnc(C4CC4)s3)cc2[N+](=O)[O-])CC1  13.3%
49. CN(CC(=O)Nc1cccc(C(F)(F)F)c1)S(=O)(=O)c1cccs1  14.2%
50. O=C(CSc1ncc(S(=O)(=O)c2ccc(Br)cc2)c(=O)[nH]1)Nc1ccc2c(c1)OCCO2  15.7%
51. Cc1ccsc1C(=O)NC1CCCCC1C (configuration not stated)  23.2%
52. c1ccc(Cn2nnc3c(N4CCCCC4)ncnc32)cc1  32%
53. c1ccc(-c2c[nH]c(-c3ccccc3)c2)cc1  41.4%
54. O=C(OCc1ccc(-c2ccccc2)cc1)c1cccc(O)c1  83.1%

With `Cc1ccc(-n2c(SCC(=O)N3CCC(C(=O)O)CC3)nc3ccccc3c2=O)cc1C` the Potency was 4.47 µM (active).
For `COc1ccc(N=Cc2c(O)[nH]c3ccccc23)cc1OC`, the Potency was 3.16 µM (active).
With `COc1cc(SC)ccc1C(=O)NCCOc1ccccc1Cl` the Potency was 7.94 µM (active).
With `Oc1ccc(-c2cccc(-c3ccc(O)cc3)c2)cc1` the Potency was 10 µM (active).
For `O=C(c1nnc(-c2ccc(Cl)cc2)o1)C1CCCC1`, the Potency was 11.2 µM (active).
In the case of `CC(C)CNC(=S)NC(=O)c1ccc(Cl)cc1`, the Potency is reported as 10 µM (active).
For `O=C(NCCCc1ccccc1)c1cc(COc2c(F)cccc2F)on1`, the Potency was 12.6 µM (active).
In the case of `CC(C)Cc1cc(C(=O)NCCc2ccccc2)no1`, the Potency is reported as 5.01 µM (active).
In the case of `C/C(=N/NC(=O)c1ccc(NC(=O)c2ccc(F)cc2)cc1)c1ccccc1`, the Potency is reported as 12.6 µM (active).
For `CC(C)(C)NC(=O)Cn1nnc(-c2ccccc2Cl)n1`, the Potency was 12.6 µM (active).
In the case of `COc1ccc(N=C(C)c2sc3ccccc3c2O)cc1`, the Potency is reported as 5.01 µM (active).
For `Cc1ccsc1C(=O)NCCc1ccco1`, the Potency was 4.47 µM (active).
For `Cc1cc(C(=O)Nc2nnc(C3CC3)s2)c(C)s1`, the Potency was 3.55 µM (active).
